The whole screen tested about 7,700 compounds, of which about 15 (0.2%) were called active. Roughly 6% stayed inconclusive and do not appear here.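 Rule for the calls: active = more than half of replicate wells with inhibition above about 18% (limit read from the data, passing the limit was not always enough); inconclusive = exactly half of replicate wells above that limit; inactive = fewer than half of replicates above it.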 Only a selection was taken, and actives are over-represented in it overall.
Biological target: Regulator of chromosome condensation (Homo sapiens) + GTP-binding nuclear protein Ran (Homo sapiens) + Importin subunit beta-1 (Homo sapiens) (UniProt P18754+P62826+Q14974)
Assay: RanGTP/importin-beta interaction disruptors – biochemical, CFP-Ran/YFP-importin-beta FRET, RCC1, cell-free, primary screen (AID 434961);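 note: 0% = DMSO wells and 100% inhibition = RanGDP control wells on each plate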
Conditions: active compounds read high, concentration not given here

inhibition, inactive:
Cc1cc(C(=O)Nc2cccc3c2O[C@@H](CN(C)CC2CC2)[C@@H](C)CN([C@@H](C)CO)C3=O)n(C)n1 -1.14%, C[C@@H]1CN([C@@H](C)CO)C(=O)c2cccc(NS(=O)(=O)c3cccs3)c2O[C@@H]1CN(C)Cc1ccc(C(=O)O)cc1 -3.95%, Cc1ccc(S(=O)(=O)Nc2ccc3c(c2)CC(=O)N([C@H](C)CO)C[C@@H](C)[C@@H](CN(C)C(=O)Nc2c(C)noc2C)O3)cc1 1.18%, C[C@H]1CN([C@@H](C)CO)C(=O)c2cccc(NC(=O)c3cnccn3)c2O[C@@H]1CN(C)C(=O)Nc1ccccc1 -1.79%, C[C@H]1CCCCO[C@H](CN(C)C(=O)C2CCCCC2)[C@@H](C)CN([C@@H](C)CO)C(=O)c2cc(NS(=O)(=O)c3cccs3)ccc2O1 2.26%, C[C@@H]1CN([C@H](C)CO)C(=O)c2cc(NC(=O)c3ccncc3)ccc2O[C@@H](C)CCCCO[C@H]1CN(C)Cc1ccc(C(=O)O)cc1 -0.563%, COc1ccc(NC(=O)Nc2ccc3c(c2)C(=O)N([C@H](C)CO)C[C@H](C)[C@@H](CN(C)C)O3)cc1 -2.6%, COc1ccc(CN(C)C[C@@H]2Oc3c(NS(=O)(=O)c4ccc(OC)cc4)cccc3C(=O)N([C@@H](C)CO)C[C@H]2C)cc1 0.462%, C[C@@H]1CCCCO[C@@H](CN(C)C(=O)Nc2cccc3ccccc23)[C@@H](C)CN([C@@H](C)CO)C(=O)c2cc(N(C)C)ccc2O1 2.86%, Cc1noc(C)c1NC(=O)N(C)C[C@H]1Oc2c(NS(=O)(=O)c3ccccc3)cccc2C(=O)N([C@H](C)CO)C[C@@H]1C 4.19%, C[C@H]1CN([C@@H](C)CO)C(=O)CCCn2cc(nn2)CO[C@H]1CN(C)S(=O)(=O)c1ccc(Oc2ccccc2)nc1 0.77%, C[C@@H]1CCCCO[C@@H](CN(C)Cc2ccccc2)[C@H](C)CN([C@@H](C)CO)C(=O)c2cc(NS(=O)(=O)c3ccccc3)ccc2O1 1.85%, C[C@@H]1CN([C@@H](C)CO)C(=O)c2cc(NS(=O)(=O)c3cccs3)ccc2O[C@@H]1CN(C)C(=O)Nc1ccc(F)cc1 -0.701%, C[C@@H]1CN([C@H](C)CO)C(=O)c2cc(NC(=O)c3ccncc3)ccc2O[C@@H](C)CCCCO[C@H]1CN(C)S(=O)(=O)c1ccc(F)cc1 0.556%, COc1ccc(NC(=O)Nc2ccc3c(c2)C(=O)N([C@@H](C)CO)C[C@H](C)[C@H](CN(C)C)O3)cc1 4.32%, C[C@@H]1CCCCO[C@@H](CN(C)C(=O)C2CCCCC2)[C@@H](C)CN([C@@H](C)CO)C(=O)c2cc(NC(=O)Nc3ccccc3)ccc2O1 -1.24%, COc1ccc(NC(=O)Nc2ccc3c(c2)C(=O)N([C@H](C)CO)C[C@@H](C)[C@@H](CN(C)S(=O)(=O)c2cn(C)cn2)O3)cc1 0.222%, C[C@H]1CN([C@@H](C)CO)C(=O)c2cccc(NC(=O)C3CCOCC3)c2O[C@H]1CN(C)Cc1ccc(Oc2ccccc2)cc1 5.74%, C[C@@H]1CN([C@@H](C)CO)C(=O)c2cc(NC(=O)Nc3ccc4c(c3)OCO4)ccc2O[C@@H]1CN(C)C -2.36%, C[C@H]1CCCCO[C@@H](CN(C)S(=O)(=O)c2ccccc2)[C@@H](C)CN([C@@H](C)CO)C(=O)c2cc(N(C)C)ccc2O1 1.05%, CC(C)NC(=O)N(C)C[C@@H]1Oc2c(NC(=O)C3CCOCC3)cccc2C(=O)N([C@H](C)CO)C[C@H]1C -0.0599%, Cc1noc(C)c1NC(=O)N(C)C[C@@H]1Oc2c(NS(C)(=O)=O)cccc2C(=O)N([C@H](C)CO)C[C@H]1C -0.0899%, C[C@@H]1CN([C@@H](C)CO)C(=O)Cc2cc(NC(=O)c3ccncc3)ccc2O[C@H]1CN(C)C(=O)Nc1ccccc1 3.73%, C[C@@H]1CCCCO[C@@H](CN(C)C(=O)CCCN(C)C)[C@H](C)CN([C@@H](C)CO)C(=O)c2cc(N(C)C)ccc2O1 1.1%, C[C@@H]1CN([C@@H](C)CO)C(=O)Cc2cc(NS(=O)(=O)c3cn(C)cn3)ccc2O[C@H]1CN(C)S(=O)(=O)c1ccc(Cl)cc1 -7.4%, C[C@@H]1CCCCO[C@@H](CN(C)S(=O)(=O)c2ccccc2)[C@@H](C)CN([C@@H](C)CO)C(=O)c2cc(NS(C)(=O)=O)ccc2O1 1.15%, C[C@H]1CN([C@@H](C)CO)C(=O)c2cccc(NS(=O)(=O)c3cccs3)c2O[C@H]1CN(C)Cc1ccc(C(=O)O)cc1 -1.12%, Cc1noc(C)c1NC(=O)Nc1ccc2c(c1)CC(=O)N([C@H](C)CO)C[C@@H](C)[C@@H](CN(C)C(=O)NC(C)C)O2 0.926%, CNC[C@@H]1Oc2c(N)cccc2C(=O)N([C@H](C)CO)C[C@@H]1C -1.12%, C[C@H]1CN([C@@H](C)CO)C(=O)c2cccc(NS(=O)(=O)c3ccc(Cl)cc3)c2O[C@@H]1CN(C)C(=O)Nc1ccc(F)cc1 0.723%, C[C@H](CO)N1C[C@H](C)[C@H](CN(C)Cc2ccc3c(c2)OCO3)Oc2c(NC(=O)c3ccncc3)cccc2C1=O -1.01%, Cc1noc(C)c1NC(=O)N(C)C[C@@H]1OCCCC[C@@H](C)Oc2ccc(NC(=O)Cc3ccccc3)cc2C(=O)N([C@@H](C)CO)C[C@@H]1C 4.99%, C[C@H]1CCCCO[C@H](CN(C)Cc2ccc3c(c2)OCO3)[C@@H](C)CN([C@@H](C)CO)C(=O)c2cc(NC(=O)CCCN(C)C)ccc2O1 -3.94%, C[C@H]1CCCCO[C@H](CN(C)Cc2ccc(C(=O)O)cc2)[C@@H](C)CN([C@@H](C)CO)C(=O)c2cc(NC(=O)Nc3ccc(F)cc3)ccc2O1 5.7%, C[C@@H]1CN([C@H](C)CO)C(=O)Cc2cc(NC(=O)Cc3ccccc3)ccc2O[C@@H]1CN(C)S(=O)(=O)c1cccs1 -2.73%, C[C@H]1CN([C@@H](C)CO)C(=O)c2cccc(NS(=O)(=O)c3ccc(Cl)cc3)c2O[C@H]1CN(C)S(=O)(=O)c1cn(C)cn1 -0.913%, Cc1noc(C)c1NC(=O)Nc1ccc2c(c1)CC(=O)N([C@H](C)CO)C[C@@H](C)[C@H](CN(C)S(=O)(=O)c1ccccc1)O2 0.923%, C[C@@H]1CN([C@@H](C)CO)C(=O)Cc2cc(NS(=O)(=O)c3cn(C)cn3)ccc2O[C@@H]1CN(C)C(=O)Nc1ccc(F)cc1 -4.41%, C[C@@H]1CCCCO[C@@H](CN(C)C(=O)CCC(F)(F)F)[C@H](C)CN([C@@H](C)CO)C(=O)c2cc(NC(=O)CCC(F)(F)F)ccc2O1 -1.98%, C[C@@H]1CCCCO[C@H](CN(C)C)[C@@H](C)CN([C@H](C)CO)C(=O)c2cc(NC(=O)Nc3ccc(F)cc3)ccc2O1 3.67%, C[C@@H]1CCCCO[C@@H](CN(C)C(=O)C2CCCCC2)[C@@H](C)CN([C@@H](C)CO)C(=O)c2cc(NS(C)(=O)=O)ccc2O1 -4.64%, C[C@@H]1CN([C@@H](C)CO)C(=O)c2cc(NC(=O)C3CC3)ccc2O[C@@H]1CN(C)C(=O)Nc1ccccc1 -1.01%, C[C@H]1CN([C@@H](C)CO)C(=O)c2cccc(NS(C)(=O)=O)c2O[C@H]1CN(C)Cc1ccncc1 7.75%, C[C@H]1CN([C@@H](C)CO)C(=O)c2cc(NC(=O)CCC(F)(F)F)ccc2O[C@H]1CN(C)C(=O)Nc1ccccc1 1.36%, C[C@H]1CN([C@@H](C)CO)C(=O)Cc2cc(NC(=O)C3CC3)ccc2O[C@H]1CN(C)Cc1ccc(Cl)c(Cl)c1 7.64%, CNC[C@H]1Oc2c(cccc2N(C)C)C(=O)N([C@H](C)CO)C[C@H]1C -1.15%, CNC[C@H]1Oc2c(NC(=O)Nc3c(C)noc3C)cccc2C(=O)N([C@@H](C)CO)C[C@H]1C 1.31%, C[C@H](CO)N1C[C@H](C)[C@@H](CN(C)Cc2ccc(C(=O)O)cc2)Oc2ccc(NC(=O)NC3CCCCC3)cc2C1=O -0.0517%, C[C@@H]1CCCCO[C@H](CN(C)C(=O)Nc2ccccc2)[C@@H](C)CN([C@@H](C)CO)C(=O)c2cc(NC(=O)CCCN(C)C)ccc2O1 -3.05%, C[C@H](CO)N1C[C@H](C)[C@H](CN(C)C)Oc2c(NC(=O)Nc3ccc(C(F)(F)F)cc3)cccc2C1=O -2.27%, C[C@@H]1CN([C@@H](C)CO)C(=O)Cc2cc(NC(=O)Nc3ccc(C(F)(F)F)cc3)ccc2O[C@@H]1CN(C)C(=O)NC1CCCCC1 1.62%, C[C@H]1CN([C@@H](C)CO)C(=O)c2cccc(NS(=O)(=O)c3cn(C)cn3)c2O[C@@H]1CN(C)CC1CC1 -0.875%, C[C@@H]1CN([C@@H](C)CO)C(=O)c2cccc(NC(=O)c3cnccn3)c2O[C@H]1CN(C)C(=O)NC1CCCCC1 0.00388%, Cc1noc(C)c1S(=O)(=O)Nc1cccc2c1O[C@@H](CN(C)Cc1ccc(C(F)(F)F)cc1)[C@@H](C)CN([C@@H](C)CO)C2=O -1.54%, C[C@H](CO)N1C[C@H](C)[C@H](CN(C)C(=O)c2ccccc2)OCc2cnnn2CCCC1=O 3.45%
